Data published in ChEMBL document CHEMBL3433997, “St. Jude Leishmania screening dataset” (2016).

Assays:
Format in all cases: functional
[1] = target: Solute carrier family 2, facilitated glucose transporter member 1 (Homo sapiens) (UniProt P11166); assay: ST_JUDE_LEISH: Cytotoxicity at 2uM final concentration against transgenic Leishmania Mexicana promastigotes LmGLUT1 that are glucose transport deficient and complemented with the human glucose transporter GLUT1. Activity is measured by DNA content using SYBR green in vitro
[2] = target: Hexose transporter 1 (Plasmodium falciparum) (UniProt O97467); assay: ST_JUDE_LEISH: Cytotoxicity at 2uM final concentration against transgenic Leishmania Mexicana promastigotes LmPfHT that are glucose transport deficient and complemented with the Plasmodium falciparum hexose transporter. Activity is measured by DNA content using SYBR green in vitro
[3] = target: Glucose transporter (Leishmania mexicana) (UniProt O61059); assay: ST_JUDE_LEISH: Cytotoxicity at 2uM final concentration against transgenic Leishmania Mexicana promastigotes LmGT2 that are glucose transport deficient and complemented with the L. Mexicana glucose transporter 2. Activity is measured by DNA content using SYBR green in vitro

Chain of Solute carrier family 2, facilitated glucose transporter member 1 (Homo sapiens) (P11166 whole entry): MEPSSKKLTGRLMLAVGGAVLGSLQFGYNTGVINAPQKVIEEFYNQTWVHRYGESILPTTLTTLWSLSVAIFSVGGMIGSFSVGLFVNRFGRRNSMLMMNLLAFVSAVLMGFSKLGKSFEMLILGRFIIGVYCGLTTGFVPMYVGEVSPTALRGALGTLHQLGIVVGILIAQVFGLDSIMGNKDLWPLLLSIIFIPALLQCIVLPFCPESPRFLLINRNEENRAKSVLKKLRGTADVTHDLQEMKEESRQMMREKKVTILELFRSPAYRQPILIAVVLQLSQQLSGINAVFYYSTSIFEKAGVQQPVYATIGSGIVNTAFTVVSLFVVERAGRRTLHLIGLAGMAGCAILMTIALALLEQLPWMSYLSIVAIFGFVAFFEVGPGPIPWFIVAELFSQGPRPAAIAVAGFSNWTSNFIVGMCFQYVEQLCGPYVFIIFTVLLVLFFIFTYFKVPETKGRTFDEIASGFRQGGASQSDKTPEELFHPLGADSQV

## SC(=Nc1ccc2c(c1)OCCO2)NN=Cc1ccccn1
[1]
  inhibition: -0.28%
[2]
  inhibition: -0.16%
[3]
  inhibition: 8.54%

## NC(=O)c1cccc(C(=O)Nc2ccc(-c3cccc(-c4nc5cc(F)ccc5[nH]4)c3)cc2)c1
[1]
  inhibition: 0.18%
[2]
  inhibition: 0.01%
[3]
  inhibition: 0.23%

## CO/C(=C\C=C\c1cc2cc(Cl)c(Cl)cc2[nH]1)C(=O)NCCCN1CCN(c2cccc(CCCO)c2)CC1
[1]
  inhibition: 6%
[2]
  inhibition: 5.32%
[3]
  inhibition: 5.89%
